# NPSR antagonist – blocks cAMP signaling of the human neuropeptide S receptor. Potency, µM (series often up to 38.3 µM), inactives show at the top dose activity change, negative = inhibition, actives largely listed as inhibitors. Q6W5P4. CHO-NPSR cells, cAMP TR-FRET, antagonist mode. actives 1% (n = 220,000); note: nearly all actives have a fitted effect of over 50% in size
# Target sequence (Q6W5P4 whole entry, looked up): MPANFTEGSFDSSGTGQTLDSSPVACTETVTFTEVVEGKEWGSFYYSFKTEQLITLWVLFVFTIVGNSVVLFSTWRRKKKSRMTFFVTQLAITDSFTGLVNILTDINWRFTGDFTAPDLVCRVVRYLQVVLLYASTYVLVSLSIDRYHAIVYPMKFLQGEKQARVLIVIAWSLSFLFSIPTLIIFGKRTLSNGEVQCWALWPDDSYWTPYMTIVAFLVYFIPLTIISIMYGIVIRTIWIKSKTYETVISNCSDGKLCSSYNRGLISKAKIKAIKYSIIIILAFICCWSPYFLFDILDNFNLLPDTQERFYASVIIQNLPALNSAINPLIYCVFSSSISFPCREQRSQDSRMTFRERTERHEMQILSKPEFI
# ERK EGF inh – EGF-driven ERK pathway inhibition. HEK293-V1b, EGF-stimulated phospho-ERK AlphaScreen. actives 0.41% (n = 130,000). AID 1454. Potency, µM (series often up to 11.5 µM), for inactives: top-dose activity change, negative = inhibition, usual class: inhibitors;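 note: plate controls were stimulated vehicle wells for no effect and unstimulated vehicle basal for full effect; nearly all actives have a fitted effect of over 55% in size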
#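 Phospho-ERK1/2 measured by AlphaScreen (SureFire) after 5 min 25 nM EGF stimulation of V1b-expressing HEK293 cells preincubated 30 min at 37C with titrated compounds; data scaled to DMSO and EGF controls, Hill-fitted AC50.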
# Starred values were filed as active, the others as inactive; ? = inconclusive; nt = no result given; [ ] = another dose, or the depositor's remark. Only a selection was taken, and hits are over-represented in it overall. Calls come from the whole dose curve; as a rule, active = well fitted curve in the direction sought with a large enough effect; inconclusive = small, poorly fitted or top-dose-only effect, or another doubt; inactive = no such curve, though single readings can be large; an effect the other way counts as inactive or inconclusive. Unless noted, % is set by controls: 0 for no effect and ±100 for the full control effect; potency is the fitted concentration of half-maximal effect.
SMILES,NPSR antagonist,ERK EGF inh
COc1ccc(CCNC(=O)CSc2ccccc2)cc1OC,18%,1%
COc1cc2[nH]c(=S)nc(NCc3cccs3)c2cc1OC,-25%,-9%
Cc1cc(C)n(C(C[N+](=O)[O-])c2ccc(Cl)cc2)n1 (stereo not drawn),-4%[46.1 µM],nt
COc1ccc(C(=O)O)cc1S(=O)(=O)NC(C)C,?,-7%[57.5 µM]
N#Cc1cccc(-c2nc(N3CCNCC3)c3ccccc3n2)c1,nt,13%
Cc1sc2ncnc(NCc3ccccc3)c2c1C,-10%[46.1 µM],nt
COC(=O)CC1[C@@]2(C)C[C@@]34OC5(C)OC6(CC[C@@]7(C)C(c8ccoc8)OC(=O)C(C(C)=O)C7[C@]6(O5)C(O)[C@@]3(O)C2O)[C@]14C (stereo partly drawn),nt,9%
CCC(CO)NS(=O)(=O)c1cc(-c2nn(C)c(=O)c3ccccc23)ccc1C (stereo not drawn),-3%,3%
COc1ccc(C2C(C(=O)c3ccco3)=C(O)C(=O)N2Cc2cccnc2)cc1OC (stereo not drawn),8%[46.1 µM],nt
CC(=O)c1ccc(OCCCC(=O)NC2CCCc3ccccc32)cc1 (stereo not drawn),-17%,0%
CC(C)N1C(=O)/C(=C\c2nc3ccccc3c(=O)n2-c2ccccc2)c2ccccc21,-41%,?
CC(C)c1cc(C(N)=O)c(NC(=O)c2cccc(COc3ccc(Cl)cc3)c2)s1,10µM*,nt
N#CC(C#N)=c1ccc2c(c1)NC1(CCCCC1)N=2,10µM*,nt
O=C1C=CC(O)(c2cc(=O)c3c(O)cc(O)cc3o2)C=C1,-36%,1%
Cc1ccccc1Nc1c(-c2ccccn2)nc2ccccn12,-50%,27%
Cn1cccc1C(=O)N1CCC2(CCCN(C(c3ccccc3)c3ccccc3)C2)CC1,nt,6%
Cn1c(SCC(=O)Nc2ncc(C(F)(F)F)cc2Cl)nnc1-c1ccc(Cl)cc1,0%,0%
Cc1ccc(NC(=O)C2=C(c3ccccc3)S(=O)(=O)CCS2(=O)=O)cc1,10µM*,-11%
O=C(COC(=O)CNS(=O)(=O)/C=C/c1ccccc1)Nc1cc(S(=O)(=O)N2CCCCC2)ccc1Cl,-6%,-1%
CCC(=NCCc1c(C)[nH]c2ccc(OC(F)(F)F)cc12)C1=C(O)CC(c2ccccc2)CC1=O (stereo not drawn),10µM*,-2%
CC(C)(CO)[C@@H](O)C(=O)NCCCO,nt,-12%
COc1cc(OC)c2ccc(=O)oc2c1C(CCN1CCCC(C)C1)c1ccc(N(C)C)cc1 (stereo not drawn),11%,-20%[57.5 µM]
COc1ccc(CNC(=O)CSc2nc(-c3ccccc3)cc(-c3cccs3)c2C#N)cc1,10µM*,nt
Cc1ccccc1Cn1ccc(=NCc2ccccc2)cc1,6%,4%
CC[n+]1c(/C=C2\Sc3ccccc3N2C)ccc2cccc(C)c21,10µM*,?
SMILES,NPSR antagonist,ERK EGF inh
COc1ccccc1-c1csc(NC(=O)c2ccc(N3C(=O)CCC3=O)cc2)n1,3%,28µM*
CCCOc1ccc(/C=N/NC(=S)Nc2ccccc2[N+](=O)[O-])c(O)c1,-16%,2%
CCOCCCNC(=S)N1C2CCC1CC(NC(=O)NC13CC4CC(CC(C4)C1)C3)C2 (stereo not drawn),-22%[46.1 µM],nt
N#CCCn1c(=O)cnc2cnc(Nc3ccccc3)nc21,nt,3%
S=c1[nH]nc(-c2cc3c(s2)-c2ccccc2CC3)o1,10µM*,nt
CSc1nnc(-c2cc3c(s2)-c2ccccc2CC3)o1,-7%[46.1 µM],nt
CCOC(=O)c1cnc(-n2nc(C)cc2C)nc1Nc1ccccc1OC,-2%[46.1 µM],nt
OC(CNC1CCCCC1)COCCOc1ccc(Br)cc1 (stereo not drawn),-4%,-6%
COc1ccc(-c2cccc(C3CC=CC4C3C(=O)N(Cc3ccccc3)C4c3ccc(OC)c(Cl)c3)c2)cc1 (stereo not drawn),10µM*,2%[57.5 µM]
Cc1cc(C)c(-n2c(SCCS(=O)(=O)c3ccc(F)cc3)n[nH]c2=O)c(C)c1,-17%,2%[57.5 µM]
COCCn1cnc2c(c1=O)c1nc3ccccc3nc1n2/N=C/c1ccco1,-15%,-8%[57.5 µM]
CNc1ncnc2c1ncn2[C@H]1C[C@H](OP(=O)(O)O)[C@@H](COP(=O)(O)O)O1,8%[46.1 µM],10%
COc1ccc(Cl)cc1NC(=O)C(C)N1CCN(C/C=C/c2ccccc2)CC1 (stereo not drawn),10µM*,nt
Cc1ccccc1NC(=O)CSc1nc2c(c(-c3ccco3)c1C#N)CCCC2,10µM*,nt
CCc1nnc(NC(=O)CSc2nc(-c3ccccc3)cc(-c3ccc(F)cc3)c2C#N)s1,10µM*,nt
FC(F)(F)c1cnc(COc2ccc(Cl)cc2Cl)c(Cl)c1,1%,-4%[57.5 µM]
CSc1cccc(NC(=S)N(CCCN2CCCC2)Cc2cccn2Cc2ccc(Cl)cc2)c1,5µM*,-3%
COc1cccc(-c2nc(-c3ccc(NC(=O)c4cccs4)cc3)no2)c1,-26%[46.1 µM],nt
